Assay results as given in PubChem BioAssay (NCATS).
Results filed as inconclusive are left out. Where a call stands in place of a potency, no number is given. Calls of active or inactive are those of the source. Calls follow the shape of the dose curve; as a rule, active = well fitted cell-killing curve with a large enough effect; inconclusive = small, poorly fitted or top-dose-only effect, or effect the other way; inactive = no such curve, though single readings can be large or run the other way.

Experiments:
[1] = Quantitative High-Throughput drug screen in 47 multiple myeloma cell lines against the NCATS MIPE library collection: FR4_PLB cell viability assay (AID 1918924; also: nearly all actives have a fitted effect of over 35% in size)
In short: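 Primary qHTS used for cherry-picking: cells at 500/well, library compounds for 48 h (37C, 5% CO2), luminescent ATP assay.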

[2] = Quantitative High-Throughput drug screen in 47 multiple myeloma cell lines against the NCATS MIPE library collection: Delta47_JCRB cell viability assay (AID 1918925; also: nearly all actives have a fitted effect of over 45% in size)
In short: (§1)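 Myeloma cells (500 per well) were exposed to MIPE 4.0 compounds by pin transfer and incubated 48 hours at 37C, 5% CO2. Viability was read as ATP by CellTiter-Glo luminescence, normalised to DMSO (100%) and media-only (0%) wells.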

[3] = Quantitative High-Throughput drug screen in 47 multiple myeloma cell lines against the NCATS MIPE library collection: AMO1_DSMZ cell viability assay (AID 1918927; also: nearly all actives have a fitted effect of over 30% in size)
In short: as §1

[4] = Quantitative High-Throughput drug screen in 47 multiple myeloma cell lines against the NCATS MIPE library collection: EJM_DSMZ cell viability assay (AID 1918926; also: nearly all actives have a fitted effect of over 30% in size)
In short: as §1
Potency is read from the fitted curve at half-maximal effect.

Structure (SMILES)	Potency [1]	Potency [2]	Potency [3]	Potency [4]
C[C@]12CC[C@@H]3c4ccc(O)cc4CC[C@H]3[C@H]1C[C@@H](O)[C@H]2O	inactive	2.64 µM (active)	18.7 µM (active)	–
Cc1[nH]c(C=C2C(=O)Nc3ccc(S(=O)(=O)Cc4c(Cl)cccc4Cl)cc32)c(C)c1C(=O)N1CCC[C@H]1CN1CCCC1	23.5 µM (active)	5.9 µM (active)	26.4 µM (active)	–
CON=C(C(=O)N[C@@H]1C(=O)N2C(C(=O)OCOC(=O)C(C)(C)C)=C(C=Cc3scnc3C)CS[C@H]12)c1csc(N)n1	inactive	inactive	inactive	inactive
NC(=O)NN=Cc1ccc([N+](=O)[O-])o1	inactive	–	10.5 µM (active)	–
N#CC(=C(N)Sc1ccccc1N)C(C#N)=C(N)Sc1ccccc1N	7.43 µM (active)	16.6 µM (active)	18.7 µM (active)	10.5 µM (active)
O=C(CCc1ccc(O)cc1)c1c(O)cc(O)cc1O[C@@H]1O[C@H](CO)[C@H](O)[C@H](O)[C@H]1O	inactive	inactive	–	inactive
Cc1c(O)cccc1C(=O)N[C@@H](CSc1ccccc1)[C@H](O)CN1C[C@H]2CCCC[C@@H]2C[C@@H]1C(=O)NC(C)(C)C	26.4 µM (active)	20.9 µM (active)	16.6 µM (active)	23.5 µM (active)
CC=CC[C@@H](C)C(=O)[C@H]1C(=O)N[C@@H](C(C)C)C(=O)N(C)CC(=O)N(C)[C@@H](CC(C)C)C(=O)N[C@@H](C(C)C)C(=O)N(C)[C@@H](CC(C)C)C(=O)N[C@@H](C)C(=O)N[C@H](C)C(=O)N(C)[C@@H](CC(C)C)C(=O)N(C)[C@@H](CC(C)C)C(=O)N(C)[C@@H](C(C)C)C(=O)N1C	23.5 µM (active)	23.5 µM (active)	–	inactive
C[C@@H]1CCN(C(=O)CC#N)C[C@H]1N(C)c1ncnc2[nH]ccc12	inactive	inactive	–	inactive
CCOC(=O)O[C@]1(C(=O)OCCl)CC[C@@H]2[C@H]3CCC4=CC(=O)C=C[C@]4(C)[C@@H]3[C@@H](O)C[C@@]21C	inactive	inactive	inactive	inactive
CC1(C)O[C@H]2C[C@@H]3[C@H]4CCC5=CC(=O)C=C[C@]5(C)[C@@]4(F)[C@@H](O)C[C@]3(C)[C@]2(C(=O)CO)O1	inactive	–	–	inactive
O=C(OCC#CCSc1nnc(-c2cccc3ccccc23)o1)c1cc2ccccc2s1	inactive	inactive	–	23.5 µM (active)
OC[C@H]1O[C@@H](n2cnc3c2NC=NC[C@@H]3O)C[C@H]1O	inactive	inactive	inactive	–
CC(C)OC(=O)CCCC=CC[C@@H]1[C@H](C=C[C@@H](O)COc2cccc(C(F)(F)F)c2)[C@H](O)C[C@@H]1O	29.6 µM (active)	14.8 µM (active)	inactive	–
O=C(O)[C@H]1O[C@H](Oc2cc3oc(-c4ccccc4)cc(=O)c3c(O)c2O)[C@H](O)[C@@H](O)[C@H]1O	26.4 µM (active)	–	–	–
CCOC1OC(=O)C[C@H]1NC(=O)[C@@H]1CCCN1C(=O)[C@@H](NC(=O)c1ccc(N)c(Cl)c1)C(C)(C)C (stereo not given in full)	inactive	inactive	18.7 µM (active)	inactive
CCC(=O)O[C@]1(C(=O)CO)CC[C@H]2[C@@H]3CCC4=CC(=O)CC[C@]4(C)[C@@H]3CC[C@@]21C	inactive	inactive	inactive	inactive

Structure (SMILES)	Potency [1]	Potency [2]	Potency [3]	Potency [4]
COc1ccc2c3c1OC1C[C@@H](O)C=C[C@@]31CCN(C)C2 (stereo not given in full)	inactive	–	inactive	–
O=C1NC(=O)C(=Cc2cccc(C(F)(F)F)c2)S1	inactive	–	–	20.9 µM (active)
C[N+]1(C)[C@@H]2CC(OC(=O)[C@H](CO)c3ccccc3)C[C@H]1[C@H]1O[C@@H]12 (stereo not given in full)	inactive	inactive	inactive	inactive
CC=CC(=O)N(CC)c1ccccc1C	inactive	inactive	inactive	inactive
C[N+](C)(C)CC(=O)O	inactive	–	–	inactive
CN(C)CCC=C1c2ccccc2COc2ccc(CC(=O)O)cc21	inactive	–	inactive	inactive
O=c1c(-c2ccc(O)cc2)coc2cc(O[C@@H]3O[C@H](CO)[C@H](O)[C@H](O)[C@H]3O)ccc12	inactive	–	inactive	inactive
NC1CCC(Nc2nc(Nc3ccc(C(=O)N4CCCCC4)cc3)c3ncn(-c4cccc(F)c4)c3n2)CC1 (stereo not given)	inactive	–	inactive	inactive
CCc1ccc(C=C2SC(=S)NC2=O)cc1	inactive	inactive	–	inactive
O=C1NC(=O)C(=Cc2ccc(-c3ccc(F)cc3)o2)S1	inactive	–	–	–
CC1(C)CCC[C@@]2(C)[C@@H]1CC[C@@]1(C)OC(=O)C[C@H]21	14.8 µM (active)	inactive	–	inactive
OC[C@H]1O[C@@H](Oc2cc(O)cc(C=Cc3ccc(O)cc3)c2)[C@H](O)[C@@H](O)[C@H]1O	inactive	–	inactive	4.69 µM (active)
O=c1ccn([C@@H]2O[C@H](CO)[C@H](O)[C@H]2O)c(=O)[nH]1	inactive	–	–	inactive
CC1(C)S[C@H]2[C@H](NC(=O)[C@@H](N)c3ccc(O)cc3)C(=O)N2[C@@H]1C(=O)O	inactive	inactive	2.35 µM (active)	inactive
Cc1nnc(C(C)C)n1C1C[C@H]2CC[C@@H](C1)N2CC[C@H](NC(=O)C1CCC(F)(F)CC1)c1ccccc1 (stereo not given in full)	inactive	16.6 µM (active)	inactive	–
COC[C@@H](c1ccc(C(F)(F)F)cc1)N1CCN(C2(C)CCN(C(=O)c3c(C)ncnc3C)CC2)C[C@H]1C	inactive	23.5 µM (active)	16.6 µM (active)	inactive
O=C1NC(=O)C(=Cc2ccc3c(c2)OC(F)(F)O3)S1	inactive	–	–	–
